{
  "source": "PubChem BioAssay AID489017",
  "about": "(The Scripps Research Institute Molecular Screening Center, 2010)",
  "tested_on": "Rolipram",
  "assay": "receptor, enzyme and CYP inhibition profiling – biochemical, Ricerca HitProfilingScreen, CYP450, selectivity assay for S1P4 antagonist project, profiling panel (AID 489017)",
  "settings": "Ricerca receptor/enzyme binding panel plus CYP450, at 10 µM, hits give high values",
  "note": "Unmarked numbers belong to inactive results. No rule for the calls is given here.",
  "data": [
    {"compound": "CCc1cccc(CC)c1NC(=O)c1ccc(-c2cc(Cl)ccc2Cl)o1", "values": [
      {"measurement": "inhibition", "value": -2, "unit": "%"}
    ]}
  ]
}
